# According to PubChem BioAssay (Tox21):
# Inconclusive results are not listed. A call without a number means that no potency is given here. Activity calls are given as the source filed them. Unless noted, the call rests on the fitted dose curve; in most records, active means well fitted curve in the direction sought with a large enough effect in the repeat runs; inconclusive means weak or mixed curves; inactive means no such curve, though single readings can be large; an effect the other way counts as inactive or inconclusive.
# Tests used:
# [1] = target: Peroxisome proliferator-activated receptor delta (Homo sapiens) (UniProt Q03181); experiment: qHTS assay to identify small molecule antagonists of the peroxisome proliferator-activated receptor delta (PPARd) signaling pathway (AID 743215; active means well fitted inhibition curve with a large enough effect in the signal ratio in the repeat runs, not every such curve was filed as active; the % refers to the signal ratio;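 further: cells stimulated with agonist L165041 at 300 nM final during compound exposure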; further: potency means the concentration at half of the fitted maximal effect)
# Method in brief: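 With L165041 present at 300 nM final, compounds were incubated 17 h at 37 C on PPARd UAS-bla HEK293H cells. A FRET-based beta-lactamase substrate was then applied for 2 h at room temperature and fluorescence intensity recorded.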
# [2] = target: Bile acid receptor (Homo sapiens) (UniProt Q96RI1); experiment: qHTS assay to identify small molecule antagonists of the farnesoid-X-receptor (FXR) signaling pathway (AID 743217; active means well fitted inhibition curve with a large enough effect in the signal ratio in the repeat runs, not every such curve was filed as active; the % refers to the signal ratio; further: potency means the concentration at half of the fitted maximal effect)
# Method in brief: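 In this cell-based antagonist screen, inhibition of CDCA-driven (50 uM final) UAS-beta-lactamase expression in HEK 293T cells was measured by FRET fluorescence following 16 h compound exposure at 37 °C.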
# [3] = qHTS assay to identify small molecule agonists of the farnesoid-X-receptor (FXR) signaling pathway - cell viability counter screen (AID 743218); further: nearly all actives have a fitted effect of over 45% in size; further: potency means the concentration at half of the fitted maximal effect
# Method in brief: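 After 16 h at 37 C with test compounds, FXR-bla HEK 293T cells were given LiveBLAzer B/G substrate for 2 h at RT and then CellTiter-Glo; luminescence was taken after 30 min.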
# [4] = qHTS assay to identify small molecule antagonists of the farnesoid-X-receptor (FXR) signaling pathway - cell viability counter screen (AID 743221; active means well fitted cell-killing curve with a large enough effect in the repeat runs, not every such curve was filed as active; further: nearly all actives have a fitted effect of over 50% in size; further: potency means the concentration at half of the fitted maximal effect)
# Method in brief: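 Compound effects on cell number were measured as CellTiter-Glo luminescence in HEK 293T cells expressing FXR-UAS-bla, after 16 h at 37 C with 50 uM CDCA (final).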
# [5] = qHTS assay to identify small molecule antagonists of the vitamin D receptor (VDR) signaling pathway - cell viability counter screen (AID 743225); further: nearly all actives have a fitted effect of over 50% in size; further: potency means the concentration at half of the fitted maximal effect
# Method in brief: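 In this counter screen, VDR-bla HEK 293T cells receive test compound plus 3 nM final calcitriol for 16 h at 37C. Room-temperature steps of 2 h with the beta-lactamase substrate, then 30 min with CellTiter-Glo, precede the luminescence read.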
# [6] = qHTS assay to identify small molecule agonists of the NFkB signaling pathway - cell viability counter screen (AID 1159515; calls by dose curve; further: nearly all actives have a fitted effect of over 55% in size; further: potency means the concentration at half of the fitted maximal effect)
# Method in brief: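 5 hr compound treatment of NFkB-bla ME-180 cells (2,000/well, seeded overnight beforehand), followed by reporter substrate for 1.5 hr. CellTiter-Glo added afterward; luminescence after 30 min RT.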
# [7] = qHTS assay to identify small molecule agonists of the endoplasmic reticulum stress response signaling pathway - cell viability counter screen (AID 1159517; calls by dose curve; further: nearly all actives have a fitted effect of over 50% in size; further: potency means the concentration at half of the fitted maximal effect)
# Method in brief: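 ESRE-bla HeLa cells, 1,500 per well, seeded overnight then treated with compounds for 5 hr at 37 C. After the beta-lactamase read, viability in the same wells is measured by CellTiter-Glo luminescence after 30 min at room temperature.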
# [8] = qHTS assay to identify small molecule antagonists of the retinoid-related orphan receptor gamma (ROR-gamma) signaling pathway - cell viability counter screen (AID 1159520); further: nearly all actives have a fitted effect of over 50% in size; further: potency means the concentration at half of the fitted maximal effect
# Method in brief: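 Tet-on ROR gamma CHO cells were given compounds for 2 hr, then doxycycline hyclate at 1 uM final, and incubated 16 hr at 37 C. Viability was measured as ATP content by CellTiter-Glo luminescence.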
# [9] = target: Nuclear receptor ROR-gamma (Homo sapiens) (UniProt P51449); experiment: qHTS assay to identify small molecule antagonists of the retinoid-related orphan receptor gamma (ROR-gamma) signaling pathway (AID 1159521; further: nearly all actives have a fitted effect of over 50% in size; further: potency means the concentration at half of the fitted maximal effect)
# Method in brief: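 Screening format: cell-based luciferase reporter in CHO cells with doxycycline-inducible RORγ. Compound pre-exposure lasts 2 h, doxycycline is 1 uM final, induction runs 16 h at 37 C, and ONE-Glo luminescence is read.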
# [10] = qHTS assay to identify small molecule agonists of the AP-1 signaling pathway - cell viability counter screen (AID 1159525; calls by dose curve; further: nearly all actives have a fitted effect of over 55% in size; further: potency means the concentration at half of the fitted maximal effect)
# Method in brief: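 AP-1-bla ME-180 cells in Opti-MEM with 0.5% dialyzed FBS, compound exposure 5 h at 37 C in 15-point titration. Viability read in the same wells as ATP content by CellTiter-Glo luminescence, normalised to tetra-n-octylammonium bromide and DMSO controls.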
# [11] = qHTS assay to identify small molecule agonists of the peroxisome proliferator-activated receptor delta (PPARd) signaling pathway - cell viability counter screen (AID 743211); further: nearly all actives have a fitted effect of over 55% in size
# Method in brief: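 Following 5 h plating at 37 C and 5% CO2, PPARd UAS-bla HEK293H cells took up test compounds for 17 h. Viability was quantified by luminescence 30 min after CellTiter-Glo addition at room temperature.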
# [12] = qHTS assay to identify small molecule antagonists of the peroxisome proliferator-activated receptor delta (PPARd) signaling pathway - cell viability counter screen (AID 743213); further: nearly all actives have a fitted effect of over 50% in size; further: potency means the concentration at half of the fitted maximal effect
# Method in brief: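 In this counter screen, HEK293H cells carrying a UAS-beta-lactamase reporter are co-treated with test compounds and 300 nM L165041 (final) for 17 h at 37 C; cell viability is quantified by CellTiter-Glo luminescence.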
# [13] = target: Bile acid receptor (Homo sapiens) (UniProt Q96RI1); experiment: qHTS assay to identify small molecule agonists of the farnesoid-X-receptor (FXR) signaling pathway (AID 743220; active means well fitted activation curve with a large enough effect in the signal ratio in the repeat runs, not every such curve was filed as active; the % refers to the signal ratio)
# Method in brief: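 Beta-lactamase reporter under UAS control in GeneBLAzer FXR HEK 293T cells (5000/well) measured with LiveBLAzer FRET substrate after 2 h at room temperature. Compound exposure lasted 16 h at 37C.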
# [14] = target: Vitamin D3 receptor (Homo sapiens) (UniProt P11473); experiment: qHTS assay to identify small molecule agonists of the vitamin D receptor (VDR) signaling pathway (AID 743222; calls by dose curve)
# Method in brief: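 VDR-bla cells were seeded, left 4 h, treated with compounds in DMSO for 16 h, incubated 2 h at RT with B/G FRET substrate, and read for fluorescence.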
# [15] = qHTS assay to identify small molecule agonists of the vitamin D receptor (VDR) signaling pathway - cell viability counter screen (AID 743224); further: nearly all actives have a fitted effect of over 50% in size; further: potency means the concentration at half of the fitted maximal effect
# Method in brief: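 Here cell health was gauged by luminescent ATP detection (CellTiter-Glo, 30 min RT) in VDR-bla cells that had been incubated with test compounds for 16 h at 37C and 5% CO2.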
# [16] = qHTS assay to identify small molecule agonists of the AP-1 signaling pathway (AID 1159526; calls by dose curve)
# [17] = target: Retinoic acid receptor RXR-alpha (Homo sapiens) (UniProt P19793); experiment: qHTS assay to identify small molecule agonists of the RXR signaling pathway (AID 1159527; calls by dose curve; further: nearly all actives have a fitted effect of over 35% in size)
# Method in brief: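 Fluorescence ratio readout (460 vs 530 nm) from GeneBLAzer RXR-alpha HEK 293T cells after 16 hr compound treatment; cells seeded 5 hr beforehand in low-serum, charcoal-stripped medium.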
# [18] = target: Peroxisome proliferator-activated receptor delta (Homo sapiens) (UniProt Q03181); experiment: qHTS assay to identify small molecule agonists of the peroxisome proliferator-activated receptor delta (PPARd) signaling pathway (AID 743212; calls by dose curve)
# Method in brief: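 GeneBLAzer UAS-bla HEK293H cells carrying a PPARδ construct were exposed to compounds at 37 °C. Beta-lactamase activity was read by FRET fluorescence after 2 h at room temperature with LiveBLAzer B/G substrate.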
# [19] = target: Vitamin D3 receptor (Homo sapiens) (UniProt P11473); experiment: qHTS assay to identify small molecule antagonists of the vitamin D receptor (VDR) signaling pathway (AID 743223; active means well fitted inhibition curve with a large enough effect in the signal ratio in the repeat runs, not every such curve was filed as active; the % refers to the signal ratio)
# Method in brief: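 Beta-lactamase activity in VDR-bla cells is measured by FRET substrate fluorescence (2 h, room temperature) after cells spend 16 h at 37C with test compound and 3 nM final 1alpha,25-dihydroxyvitamin D3.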
# Sequence of Bile acid receptor (Homo sapiens) (Q96RI1 whole entry, looked up): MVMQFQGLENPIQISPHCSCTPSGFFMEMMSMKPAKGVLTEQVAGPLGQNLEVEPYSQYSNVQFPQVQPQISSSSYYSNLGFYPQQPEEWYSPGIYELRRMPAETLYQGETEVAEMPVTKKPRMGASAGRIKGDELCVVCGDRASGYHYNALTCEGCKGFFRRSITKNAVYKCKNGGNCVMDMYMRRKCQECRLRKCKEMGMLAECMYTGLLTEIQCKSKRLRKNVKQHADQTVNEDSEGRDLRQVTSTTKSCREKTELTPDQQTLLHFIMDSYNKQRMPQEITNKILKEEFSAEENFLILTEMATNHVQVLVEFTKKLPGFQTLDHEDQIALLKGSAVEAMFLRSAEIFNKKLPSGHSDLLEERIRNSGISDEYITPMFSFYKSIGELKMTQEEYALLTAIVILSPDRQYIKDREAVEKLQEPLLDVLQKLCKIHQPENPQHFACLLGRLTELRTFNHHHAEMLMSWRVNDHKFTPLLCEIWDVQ
# Sequence of Retinoic acid receptor RXR-alpha (Homo sapiens) (P19793 whole entry, looked up): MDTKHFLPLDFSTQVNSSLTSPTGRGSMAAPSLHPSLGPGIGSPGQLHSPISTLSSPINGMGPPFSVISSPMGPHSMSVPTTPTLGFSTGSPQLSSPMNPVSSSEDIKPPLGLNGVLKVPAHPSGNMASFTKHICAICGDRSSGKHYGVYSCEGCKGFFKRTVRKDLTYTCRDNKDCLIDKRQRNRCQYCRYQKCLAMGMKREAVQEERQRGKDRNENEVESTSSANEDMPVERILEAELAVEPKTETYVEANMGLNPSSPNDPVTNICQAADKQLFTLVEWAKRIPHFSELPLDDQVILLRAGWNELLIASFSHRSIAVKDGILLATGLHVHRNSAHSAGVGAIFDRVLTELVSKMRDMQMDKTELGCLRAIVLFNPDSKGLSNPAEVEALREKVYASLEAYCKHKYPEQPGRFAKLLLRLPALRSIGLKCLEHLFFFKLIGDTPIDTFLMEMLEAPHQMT
# Sequence of Vitamin D3 receptor (Homo sapiens) (P11473 whole entry, looked up): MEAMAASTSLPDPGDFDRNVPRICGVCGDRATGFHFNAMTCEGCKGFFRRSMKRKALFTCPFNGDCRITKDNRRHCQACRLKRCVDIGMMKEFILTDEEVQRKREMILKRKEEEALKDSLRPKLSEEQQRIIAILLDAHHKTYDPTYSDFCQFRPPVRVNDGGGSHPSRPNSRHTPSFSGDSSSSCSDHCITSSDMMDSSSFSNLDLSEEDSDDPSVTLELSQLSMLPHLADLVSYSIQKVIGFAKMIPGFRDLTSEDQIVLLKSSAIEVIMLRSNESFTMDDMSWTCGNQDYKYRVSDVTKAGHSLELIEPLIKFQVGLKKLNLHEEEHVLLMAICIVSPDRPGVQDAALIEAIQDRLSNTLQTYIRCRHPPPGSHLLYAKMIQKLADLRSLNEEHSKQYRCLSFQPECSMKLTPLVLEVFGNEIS
# Sequence of Peroxisome proliferator-activated receptor delta (Homo sapiens) (Q03181 whole entry, looked up): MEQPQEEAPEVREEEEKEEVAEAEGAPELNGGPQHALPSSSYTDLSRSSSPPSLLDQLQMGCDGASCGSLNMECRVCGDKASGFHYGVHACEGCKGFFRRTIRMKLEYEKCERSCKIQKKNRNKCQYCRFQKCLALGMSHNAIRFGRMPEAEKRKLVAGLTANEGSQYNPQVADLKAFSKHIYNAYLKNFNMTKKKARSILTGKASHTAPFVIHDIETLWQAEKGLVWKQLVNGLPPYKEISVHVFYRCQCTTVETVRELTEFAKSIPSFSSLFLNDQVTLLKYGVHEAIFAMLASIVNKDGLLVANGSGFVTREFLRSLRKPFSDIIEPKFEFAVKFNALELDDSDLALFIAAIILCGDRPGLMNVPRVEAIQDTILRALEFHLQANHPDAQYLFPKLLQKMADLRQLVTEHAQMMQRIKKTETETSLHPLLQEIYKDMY
SMILES,Potency [1],Potency [2],Potency [3],Potency [4],Potency [5],Potency [6],Potency [7],Potency [8],Potency [9],Potency [10],Potency [11],Potency [12],Potency [13],Potency [14],Potency [15],Potency [16],Potency [17],Potency [18],Potency [19]
Cc1cc(O)c2ccccc2c1O,10.6 µM (active),16.8 µM (active),13.3 µM (active),23.7 µM (active),13.4 µM (active),13.4 µM (active),16.9 µM (active),7.5 µM (active),11.9 µM (active),10.7 µM (active),–,–,–,–,–,–,–,–,–
CC(C)(C)c1ccc(C(=O)O)cc1,–,inactive,inactive,inactive,–,inactive,inactive,inactive,–,inactive,inactive,inactive,inactive,inactive,inactive,inactive,inactive,–,–
O=c1[nH]cnc2nc[nH]c12,–,inactive,inactive,inactive,inactive,inactive,inactive,inactive,inactive,–,inactive,–,inactive,–,–,inactive,inactive,–,–
CCCC(C)c1ccccc1O (centres undefined),inactive,–,inactive,inactive,inactive,inactive,inactive,inactive,inactive,–,–,–,inactive,inactive,inactive,–,inactive,inactive,–
OCCN1CCN(CC/C=C2/c3ccccc3Sc3ccc(C(F)(F)F)cc32)CC1,–,–,26.6 µM (active),23.7 µM (active),23.9 µM (active),26.8 µM (active),23.9 µM (active),29.8 µM (active),26.6 µM (active),23.9 µM (active),–,23.7 µM (active),inactive,–,–,–,–,–,–
CN(C)c1ccc(C2(c3ccc(N(C)C)cc3)OC(=O)c3cc(N(C)C)ccc32)cc1,–,–,inactive,inactive,inactive,inactive,inactive,inactive,inactive,inactive,–,–,–,–,inactive,–,–,–,–
COc1ccc(-c2ccc3cc(C(=O)O)ccc3c2)cc1C12CC3CC(CC(C3)C1)C2,–,–,7.5 µM (active),–,inactive,21.3 µM (active),10.7 µM (active),29.8 µM (active),–,inactive,–,–,–,–,23.7 µM (active),inactive,inactive,–,inactive
CC(C)(C)C(=O)OCOC(=O)C1N2C(=O)CC2S(=O)(=O)C1(C)C (centres undefined),2.11 µM (active),–,inactive,–,inactive,inactive,inactive,inactive,inactive,inactive,–,–,inactive,–,inactive,–,–,inactive,–
CC(=O)SC[C@@H](Cc1ccccc1)C(=O)NCC(=O)OCc1ccccc1,inactive,–,inactive,–,inactive,inactive,inactive,inactive,–,inactive,–,inactive,–,–,inactive,inactive,inactive,inactive,–
Nc1ccc2cc(S(=O)(=O)O)cc(O)c2c1N=Nc1ccccc1C(F)(F)F,inactive,inactive,inactive,–,inactive,inactive,inactive,inactive,–,inactive,inactive,inactive,inactive,inactive,inactive,inactive,–,inactive,inactive
C[C@]12CCC(=O)C=C1CC[C@@H]1[C@@H]2[C@@H](O)C[C@@]2(C)[C@H]1CC[C@]2(O)C(=O)COC(=O)CCC(=O)O,–,–,inactive,inactive,inactive,inactive,inactive,inactive,–,inactive,inactive,inactive,inactive,inactive,inactive,inactive,–,–,–
NC(=O)NS(=O)(=O)c1ccc(N)cc1,–,–,inactive,–,inactive,inactive,inactive,inactive,–,inactive,inactive,inactive,–,–,–,inactive,inactive,–,–
O=C(OCC1CO1)C1CCCCC1C(=O)OCC1CO1 (centres undefined),–,–,inactive,inactive,inactive,inactive,inactive,inactive,inactive,–,inactive,inactive,–,inactive,inactive,inactive,–,–,–
CCOc1ccc2nc3cc(N)ccc3c(N)c2c1,inactive,–,inactive,–,inactive,inactive,inactive,inactive,inactive,inactive,–,inactive,–,–,inactive,–,–,–,–
Cc1cc(O)c(C(C)(C)C)cc1C(C)(C)C,–,49 µM (active),54.9 µM (active),49 µM (active),21.9 µM (active),49 µM (active),24.5 µM (active),54.5 µM (active),54.5 µM (active),21.9 µM (active),–,34.7 µM (active),–,–,19.5 µM (active),–,–,–,–
Oc1cccc2cc3cccc(O)c3c(O)c12,–,–,inactive,inactive,inactive,inactive,inactive,inactive,inactive,–,–,inactive,inactive,–,inactive,–,–,inactive,–
